Assay outcomes deposited in PubChem by several laboratories.
In the library only some 2.5% were active in any assay of this set; here they are far more common.
UBC13 inh – human UBC13 polyubiquitination inhibition; P61088; 0.47% of 330,000 active; inhibition, % at 20 µM; UBC13 polyubiquitin chain formation, TR-FRET; in the data active = inhibition above about 45%, passing the limit was not always enough
Target sequence (P61088 whole entry, looked up): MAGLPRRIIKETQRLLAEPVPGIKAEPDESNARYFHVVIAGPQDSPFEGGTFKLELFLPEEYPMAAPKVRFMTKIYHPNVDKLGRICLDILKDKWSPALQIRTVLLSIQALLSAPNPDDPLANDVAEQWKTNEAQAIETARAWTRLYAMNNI
MEKK2wt PB1 HTS – raises or lowers MEK5 binding to wildtype human MEKK2 PB1 domain; bead flow cytometry, Alexa488-MEK5 binding to MEKK2 WT; actives lie on both sides; binding response (% of control), % at 10 µM; 1.1% of 290,000 active; Q9Y2U5; in the data active = binding response below about 67% or above about 130%
MEKK2mut PB1 HTS – signal of MEK5 binding to mutant human MEKK2 PB1 domain; bead flow cytometry, Alexa488-MEK5 binding to MEKK2 mutant; percent response, % at 10 µM; 0.35% of 290,000 active; in the data active = percent response above about 24%, passing the limit was not always enough
MEKK3 PB1 HTS – modulators (inhibitors or enhancers) of MEK5 binding to human MEKK3 PB1 domain; Q99759; bead-based flow cytometry, Alexa488-MEK5 binding to MEKK3; actives lie on both sides; 0 = blocked by unlabeled MEK5, 100 = vehicle; binding response (% of control), % at 10 µM; 1.4% of 290,000 active; AID 1529;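 active = binding response more than 3 SD above or below the average of its plate-row segment, actives on both sides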;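 note: Alexa488 bead fluorescence after subtracting the streptavidin-only scavenger bead signal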
Rce1 inhib – blocks yeast Ras-converting enzyme. 0.27% of 290,000 active. Q03530. yeast membranes, quenched prenylated peptide cleavage fluorescence. calls only. AID 2563;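 active = fall in fluorescence gain of 50% or more versus controls, with final raw signal at or below 3038400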
Target sequence (Q03530 whole entry, looked up): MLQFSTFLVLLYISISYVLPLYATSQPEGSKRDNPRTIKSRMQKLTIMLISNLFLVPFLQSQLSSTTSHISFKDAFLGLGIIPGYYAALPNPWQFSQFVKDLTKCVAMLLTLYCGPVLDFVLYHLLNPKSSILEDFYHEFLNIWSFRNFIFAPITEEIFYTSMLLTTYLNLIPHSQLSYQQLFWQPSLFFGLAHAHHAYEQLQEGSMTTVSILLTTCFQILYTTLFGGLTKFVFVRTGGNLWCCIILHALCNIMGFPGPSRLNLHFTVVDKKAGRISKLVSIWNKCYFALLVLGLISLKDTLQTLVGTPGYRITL
MEKK2wt confirm – raises or lowers MEK5 binding to wildtype human MEKK2, retest; AID 1892; shares compounds with MEKK3 PB1 HTS; 2.4% of 5,900 active; binding response (% of control), % at 10 µM; bead flow cytometry, Alexa488-MEK5 binding to MEKK2 WT; actives lie on both sides; in the data active = binding response below about 16% or above about 210%; inactive = in between
MEKK2mut-MEK5 – signal of MEK5 binding to mutant human MEKK2, retest; shares compounds with MEKK3 PB1 HTS; bead flow cytometry, Alexa488-MEK5 binding to MEKK2 mutant; 2% of 5,900 active; percent response, % at 10 µM; in the data active = percent response mostly above about 71%, no sharp cut-off; inactive = mostly below about 38%;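 note: higher means compound restores mutant binding toward wildtype level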
MEKK3 confirm – confirmation of inhibitors of MEK5 binding to human MEKK3. shares compounds with MEKK3 PB1 HTS. bead flow cytometry, Alexa488-MEK5 binding to MEKK3; hits give low values. binding response (% of control), % at 10 µM. 1.8% of 5,900 active. AID 1894;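 active = binding response below 72% of control, or above a set upper limit, though filed actives all read lower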;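 note: lower values mean stronger disruption of MEK5 binding to MEKK3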
Of the large screens only hits and unclear results are named; the others gave an inactive call (follow-up assays come after a bar, where shown); [ ] = another dose, or the depositor's remark.

Cc1nn(-c2ccccc2)c(C)c1/C=N/NC(=O)c1cccs1	MEKK3 PB1 HTS 133 | MEKK2wt confirm inactive | MEKK2mut-MEK5 inactive | MEKK3 confirm inactive
COc1ccc(Cl)cc1NC(=O)NCc1ccc2c(c1)OCO2	none
Cn1cc(CNC(=O)c2sc3cccc(Cl)c3c2Cl)cn1	MEKK3 PB1 HTS 131 | MEKK2wt confirm inactive | MEKK2mut-MEK5 inactive | MEKK3 confirm inactive
O=C(N/N=C/C=C/c1ccccc1[N+](=O)[O-])c1cc(-c2cccnc2)nc2ccccc12	MEKK3 PB1 HTS 65[inhibitor] | MEKK2wt confirm inactive | MEKK2mut-MEK5 inactive | MEKK3 confirm inactive
Cc1ccc(C(=O)N/C(=C\c2cccs2)C(=O)NCCc2c[nH]c3ccccc23)cc1	MEKK3 PB1 HTS 129.0 | MEKK2wt confirm inactive | MEKK2mut-MEK5 inactive | MEKK3 confirm inactive
O=C(NCCc1ccccc1)C(=O)NCC1CCCO1 (configuration not stated)	MEKK2wt PB1 HTS 17[inhibitor], MEKK3 PB1 HTS 12[inhibitor] | MEKK2wt confirm inactive | MEKK2mut-MEK5 inactive | MEKK3 confirm inactive
CC12C=CC3(O1)C(C(=O)N(c1ccccc1)C3C(=O)NC1CCCC1)C2C(N)=O (configuration not stated)	MEKK2wt PB1 HTS 29[inhibitor], MEKK3 PB1 HTS 20[inhibitor] | MEKK2wt confirm inactive | MEKK2mut-MEK5 inactive | MEKK3 confirm inactive
Cc1nc(-c2ccc(F)cc2)c(CC(=O)Nc2ccc(C)c(S(=O)(=O)N3CCOCC3)c2)s1	none
COc1ccc(OC)c(/C(O)=C/C(=O)C(=O)Nc2cc(C)cc(C)c2)c1	MEKK3 PB1 HTS 126.0 | MEKK2wt confirm inactive | MEKK2mut-MEK5 inactive | MEKK3 confirm inactive
CCCCN1C(=S)NC[C@@H]1Cc1cccc2ccccc12	none
Cc1ccc(NC(=S)NCCc2c[nH]c3ccccc23)cc1	none
Cc1nc2c(-c3ccccc3)c(C)nn2c(C)c1CCC(=O)NCc1ccco1	none (no result: Rce1 inhib)
CCn1c(CC(=O)Nc2ccc(Cl)c(Cl)c2)nnc1SCc1ccc(Cl)cc1	MEKK2wt PB1 HTS 14[inhibitor], MEKK3 PB1 HTS 8.0[inhibitor] | MEKK2wt confirm inactive | MEKK2mut-MEK5 inactive | MEKK3 confirm inactive
CCOCCCNC(=O)Cn1cnc2c(cnn2-c2ccc(C)c(C)c2)c1=O	none
Cc1cc2ccccc2n1CCNC(=O)COc1ccccc1	MEKK2wt PB1 HTS 33[inhibitor], MEKK3 PB1 HTS 58[inhibitor] | MEKK2wt confirm inactive | MEKK2mut-MEK5 inactive | MEKK3 confirm inactive
Cc1cc(/C=C2\C(=O)NN(c3ccccc3)C2=O)c(C)n1-c1ccccc1O	MEKK2wt PB1 HTS 32[inhibitor], MEKK3 PB1 HTS 36[inhibitor] | MEKK2wt confirm inactive | MEKK2mut-MEK5 inactive | MEKK3 confirm inactive
Cc1ccc(NC(=O)CN(C)C(=S)NC2CC2)cc1	none
Cc1cccc(N2CCN(C(=O)CN3C(=O)NC(C)(C)C3=O)CC2)c1C	none
COc1ccc(OCC(=O)Nc2ccccc2OC(F)F)cc1	MEKK3 PB1 HTS 122 | MEKK2wt confirm inactive | MEKK2mut-MEK5 inactive | MEKK3 confirm inactive
Cc1ccc(-n2c(C)cc(C(=O)COc3cccnc3[N+](=O)[O-])c2C)cc1	MEKK3 PB1 HTS 152.0 | MEKK2wt confirm inactive | MEKK2mut-MEK5 inactive | MEKK3 confirm inactive
O=C(CCc1ccccc1)NNC(=S)Nc1ccc(F)cc1	MEKK3 PB1 HTS 70[inhibitor] | MEKK2wt confirm inactive | MEKK2mut-MEK5 inactive | MEKK3 confirm inactive
COc1ccc(/C(C)=N\Nc2nc(-c3ccccc3)cc(=O)[nH]2)cc1	none
COCCNC(=O)Cn1nc(-c2ccc(Cl)cc2)c2ccccc2c1=O	none
O=C(C[n+]1cc(-c2ccc(Cl)c(Cl)c2)n2c1CCC2)OCc1ccccc1	MEKK3 PB1 HTS 155.0 | MEKK2wt confirm inactive | MEKK2mut-MEK5 inactive | MEKK3 confirm inactive
COc1ccc(NS(=O)(=O)c2cn(C)cn2)c(OC)c1	none
COCCN1CCn2c(nc3cc(NC(=O)c4cccs4)ccc32)C1	none
Cc1ccc(NC(=O)CSc2nc3nc(C)cc(C)c3c(=O)[nH]2)cc1	MEKK2wt PB1 HTS -1.0[inhibitor], MEKK3 PB1 HTS 0.0[inhibitor] | MEKK2wt confirm inactive | MEKK2mut-MEK5 inactive | MEKK3 confirm inactive
Cc1cc(NCCCN2CCOCC2)n2ncc(-c3ccccc3)c2n1	none
COc1ccc(/C=C(\NC(=O)c2ccccc2)C(=O)NCc2cccnc2)cc1	none
FCCCOc1ccc(-c2nccc(-c3ccc(Cl)cc3)n2)cc1	MEKK3 PB1 HTS 77[inhibitor] | MEKK2wt confirm inactive | MEKK2mut-MEK5 inactive | MEKK3 confirm inactive
CC(=O)Nc1cc2c(cc1NC(=O)Cn1nc(-c3ccccc3)ccc1=O)OCCO2	none
CCCCN(C)CCNC(=S)Nc1ccc2nc(N3CCN(CC)CC3)cc(C)c2c1	MEKK2wt PB1 HTS 134.0 | MEKK2wt confirm inactive | MEKK2mut-MEK5 inactive | MEKK3 confirm inactive
Cc1ccc(S(=O)(=O)NC2CC2)cc1[N+](=O)[O-]	none
COc1ccc2cc3c(N)nn(C(=O)c4ccc(Cl)c([N+](=O)[O-])c4)c3nc2c1	none
Cc1c(C(N)=O)sc(N)c1C(=O)OC(C)C	MEKK3 PB1 HTS 122 (no result: Rce1 inhib) | MEKK2wt confirm inactive | MEKK2mut-MEK5 inactive | MEKK3 confirm inactive
O=[N+]([O-])c1ccc(O)c(C(C#Cc2ccccc2)N2CCOCC2)c1 (configuration not stated)	MEKK3 PB1 HTS 67[inhibitor] | MEKK2wt confirm inactive | MEKK2mut-MEK5 inactive | MEKK3 confirm inactive
CC1CCN(S(=O)(=O)c2ccc(NC(=O)N3c4ccccc4Sc4ccccc43)cc2)CC1	none
COc1ccc(S(=O)(=O)N2CCCCCC2)cc1NC(=O)Cc1ccccc1F	MEKK3 PB1 HTS 75[inhibitor] | MEKK2wt confirm inactive | MEKK2mut-MEK5 inactive | MEKK3 confirm inactive
CN1CCN(C(=O)C23CCC(C)(C(=O)C2Br)C3(C)C)CC1 (configuration not stated)	MEKK3 PB1 HTS 135 | MEKK2wt confirm inactive | MEKK2mut-MEK5 inactive | MEKK3 confirm inactive
Cc1ccc(NC(=O)CCNS(=O)(=O)c2ccc3[nH]c(=O)oc3c2)cc1N(C)C	none
Cc1cccc2cc3c(NC(=O)C(C)(C)C)nn(CC(C)C)c3nc12	none
COc1ccc(-n2cc(CNCCc3ncc(C)[nH]3)c(-c3ccccc3Cl)n2)cc1	MEKK2wt PB1 HTS 153 | MEKK2wt confirm inactive | MEKK2mut-MEK5 inactive | MEKK3 confirm inactive
O=c1cc(N2CCCC2)c2ccccc2o1	MEKK3 PB1 HTS 1.0[inhibitor] (no result: MEKK2wt PB1 HTS) | MEKK2wt confirm inactive | MEKK2mut-MEK5 inactive | MEKK3 confirm inactive
CC(=O)c1sc(N)c(C(=O)OC(C)C)c1C	none
COc1ccccc1N1CCN(C(=O)c2ccc(-c3ccccc3)cc2)CC1	none
COc1ccc(NC(=O)C2CCCC2)cc1S(=O)(=O)N1CCOCC1	none (no result: MEKK2wt PB1 HTS, MEKK2mut PB1 HTS, MEKK3 PB1 HTS, Rce1 inhib)
